# From PubChem
# MITF TRPM1 HTS: increases MITF-driven TRPM1 promoter luciferase signal | activation, % at 12.5 µM | SK-MEL-5 TRPM1-promoter luciferase, 24 h; % of positive control, neutral wells = 0 | 0.75% of 300,000 active | AID 588334;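 active means mean activation of at least 80% with every replicate also reaching 80%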;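 further: 0% = neutral control wells and 100% = parthenolide positive control wells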
# PfHsp90 yeast 2: growth inhibition of yeast expressing Plasmodium Hsp90; 0.32% of 310,000 active; S. cerevisiae expressing PfHsp90, BacTiter-Glo ATP, 48 h; yeast lacking PDR1 and PDR3 efflux regulators; inhibition, % at 9.4 µM;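 active means every replicate shows inhibition above about 80%, whatever the replicate mean, limit read from the data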;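 further: 0% = DMSO neutral controls and 100% = 20 µM radicicol positive controls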
# MITF TRPM1 inh: inhibitors of MITF-driven TRPM1 promoter in melanoma cells; 0.83% of 330,000 active; inhibition, % at 12.5 µM; SK-MEL-5 TRPM1 promoter luciferase, 24 h;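 active means mean inhibition across replicates of 60% or more, whatever share of single replicates reaches that level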
# NSD2 HMT inh: blocks human histone methyltransferase NSD2. 0.54% of 310,000 active. inhibition, % at 12.5 µM. NSD2 peptide methylation, AlphaScreen, 120 min. O96028; in the data active means inhibition above about 50%
# Glyco luc inh: blocks N-linked glycosylation in D54 reporter cells. reporter increase, % at 12.5 µM. 0.23% of 360,000 active. D54 ERlucT glycosylation luciferase reporter, 24 h; percent of 100 nM tunicamycin response;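 active means mean luciferase reporter signal, scaled so untreated is 0 and the glycosylation-blocking control 100, at or above a set limit in every replicate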;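 further: luciferase carries N-glycosylation sites so blocking glycosylation raises the light; 0% = median of neutral control wells and 100% = median of 100 nM tunicamycin wells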
# Wnt bcat act: activators of Wnt/beta-catenin signaling. Wnt/beta-catenin reporter cell assay, activator, plate reader. activation, % at 9.35 µM. 1.2% of 300,000 active. AID 743398; in the data active means activation above about 30%, passing the limit was not always enough;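 further: 0% = neutral control wells and 100% = positive control wells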
# * marks the source's active call; other numbers are inactive results; ? = inconclusive; / = not tested or not shown; ! = not confirmed by another sample. The list is not random: actives were taken first. Their share in the collection is about 2.9%.
SMILES,MITF TRPM1 HTS,PfHsp90 yeast 2,MITF TRPM1 inh,NSD2 HMT inh,Glyco luc inh,Wnt bcat act
O=c1c2ccccc2nc(SCc2nc3ccccc3s2)n1CCCO,74,-21,-64,15,-7,41*
COc1cc(-c2ccc(Nc3ccccc3C(=O)O)c(OC)c2)ccc1Nc1ccccc1C(=O)O,-4,6,5,80*,-8,-3
COc1ccc(C2=Nc3ccccc3NC(=O)C2N(C(=O)c2ccnc3ccccc23)c2ccccc2)cc1 (stereo not given),/,/,/,/,2,3
CCCCCc1cc(=O)oc2c(C(CCN3CCCCC3)c3ccc(OC)cc3)c(OC)cc(OC)c12 (stereo not given),-91,/,92*,/,-7,-22
CN(/N=C/c1ccncc1)c1cnc2ccccc2n1,35,12,-28,-9,-1,37*
CN(CC(=O)Nc1c(Cl)cccc1Cl)C(=O)CCC1CCCC1,-3,0,4,6,0,-1
CCCCc1ccc(NC(=O)COC(=O)c2ccc3ncsc3c2)cc1,/,/,/,-1,-1,-1
O=C(Nc1ccc(N2CCCCC2)cc1)c1ccc(F)cc1F,22,-1,-21,-1,-16,44*
CCc1nccn1CC(=O)c1ccc(O)c(O)c1,/,/,/,22,/,/
O=C(NCc1ccccc1)[C@H]1CCCN1C(=O)[C@H]1CCCN1C(=O)c1cccc(F)c1,/,/,/,-4,/,-1
CC(=O)Nc1ccc(Sc2ccccc2C(=O)Nc2ccc(F)cc2)cn1,-1,-4,-2,-1,2,1
O=S(=O)(c1ccccc1Cl)N1CCC(O)(c2cccnc2)CC1,-2,27,-1,4,0,-2
COCCNC(=O)c1c[nH]c2ccc(OC)cc2c1=O,/,-5,3,-2,0,-1
C/C(=N/NC(=O)C(O)(c1ccccc1)c1ccccc1)c1ccc([N+](=O)[O-])o1,-62,-34,65*,6,5,-1
CCN(CC)c1ccc(Nc2nc(-c3cccnc3)cs2)cc1,112*,9,-102,7,-3,29
Cc1ccc(NC(=O)c2cc(-n3cnnc3)ccc2Cl)cc1,-5,/,5,-4,3,/
O=c1c2ccccc2oc2ccc(NCCCn3ccnc3)cc12,43,-17,-39,/,-16,34*
ON=C1c2cc(OCCN3CCCCC3)ccc2-c2ccc(OCCN3CCCCC3)cc21,/,20,74*,/,6,/
Cc1cccc(NC(=O)CSc2nc(C)c(CC(=O)c3ccc(Br)cc3)c(C)c2C#N)c1C,-76,-2,76*,-1,0,-2
O=C(NNCc1ccccc1)c1ccccn1,37,20,-35,-2,-9,36*
N#C/C(=N\Nc1ccccc1)C(=N)N1CCCCCC1,56,3,-49,5,-6,42*
CC(C)CC(=O)N1CCC(O)(CS(=O)(=O)Cc2ccc(Cl)cc2)CC1,/,/,0,/,-1,8
COc1ccc(/C=C/c2cc(O)cc(O[C@@H]3O[C@H](CO)[C@@H](O)[C@H](O)[C@H]3O)c2)cc1O,/,/,/,/,-2,72*
Cc1ccsc1C(=O)OCc1cc(=O)n2ccsc2n1,77,10,-80,/,-11,54*
CCCc1nc2oc3c(NCCCN(C)C)ncnc3c2c2c1CCCC2,/,-12,78*,24,-9,-1
SMILES,MITF TRPM1 HTS,PfHsp90 yeast 2,MITF TRPM1 inh,NSD2 HMT inh,Glyco luc inh,Wnt bcat act
CC(C)c1ccc2c(c1)CC[C@H]1[C@](C)(CN)CCC[C@]21C,-102,14,102*!,/,-6,-1
Cc1ccsc1/C=N/Nc1ccc(F)cc1F,95*,1,-85,5,-1,10
COc1ccc(NC2CCCN(C(=O)C3=NNC(=O)CC3)C2)cc1 (stereo not given),/,/,/,-6,0,-1
O=[N+]([O-])c1cccc(COc2ccc(CN3CCCC3)cc2)c1,?,-2,-88,/,-10,1
CN(C(=O)c1ccc(NC(=O)Cc2ccc(NC(=O)C3CCCN(C(=O)C4CCC4)C3)cc2)cc1)C1CC1 (stereo not given),11,9,-9,/,2,-3
Cc1nc([N+](=O)[O-])cn1CC(O)c1ccccc1 (stereo not given),/,-5,5,-1,2,-1
